# Hits are enriched below; roughly 2.8% of the tested compounds scored in any of these assays.
# Pol eta inh = inhibitors of human DNA polymerase eta; recombinant Pol eta, fluorescent DNA replication assay; Potency, µM (highest dose often 114 µM), inactives show at the top dose activity change, negative = inhibition, hits mostly inhibitors; 390,000 tested, 1.2% active; further: potency means the concentration at half of the fitted maximal effect; on the % scale 0 is the no-effect control and ±100 the full control effect
#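 Fluorescent replication assay: 50 nM final substrate added after a 15 min room-temperature compound preincubation with 10 nM enzyme. Signal taken at 0 min and again at 10 min.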
# POLK inh = blocks human DNA polymerase kappa activity; Q9UBT6; purified Pol kappa, fluorescent DNA synthesis assay, 10 min; Potency, µM (doses to about 107 µM), inactives show top-dose activity, negative = inhibition, most hits filed as inhibitors; 400,000 tested, 0.53% active; further: potency means the concentration at half of the fitted maximal effect; on the % scale 0 is the no-effect control and ±100 the full control effect
#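 10 nM Pol kappa preincubated 15 min at room temperature with compounds, then reaction started with substrate at 50 nM final. Fluorescence read kinetically at 0 and 10 min; buffer-only wells served as negative control.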
# PI5P4Ka inh = blocks human PI5P4K alpha kinase activity. PI5P4Kalpha enzyme, ADP-Glo luminescence, 60 min; stronger effect = lower value. max response, %. 330,000 tested, 1.2% active; active means max response of -50% or lower; inconclusive means between -30% and -50%; inactive means -30% or higher; further: value at the top dose of about 77 µM; on the % scale 0 is the no-effect control and ±100 the full control effect
#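 PI5P4Kalpha ADP-Glo assay; 5 microM ATP final; 60 min RT reaction; HEPES pH 7.4/EGTA/CHAPS, 5% DMSO; controls lacking substrate or enzyme; luminescent end-point.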
# Pol beta inh-1 = blocks human DNA polymerase beta activity; Pol beta primer extension/strand displacement, fluorescence kinetic; 340,000 tested, 1.3% active; Potency, µM (top dose mostly 114 µM), for the others: at the top dose activity change, negative = inhibition, most hits filed as inhibitors; P06746; further: potency means the concentration at half of the fitted maximal effect; on the % scale 0 is the no-effect control and ±100 the full control effect
#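 Pol beta (10 nM) and compounds were preincubated 15 min at room temperature, then 50 nM substrate (final) started primer extension/strand displacement. Reads were taken at 0 and 10 min; concentration-response data were fitted to a four-parameter Hill equation.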
# WRN helicase inh = blocks human WRN helicase; Q14191; Potency, µM (highest dose often 114 µM), without a hit: at the top dose activity change, negative = inhibition, hits mostly inhibitors; WRN helicase unwinding, fluorescent forked duplex, kinetic; 360,000 tested, 0.46% active; further: potency means the concentration at half of the fitted maximal effect; on the % scale 0 is the no-effect control and ±100 the full control effect; nearly all actives have a fitted effect of over 55% in size
#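 Primary qHTS, 1536-well format. 20 nM WRN + compound, 15 min RT; start with 100 nM forked fluorophore/quencher duplex, 2 mM ATP (final); kinetic read ex 525/em 598 nm.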
# Pol iota inh = inhibitors of human DNA polymerase iota; Pol iota fluorescent replication assay, 10 min; Potency, µM (highest dose often 115 µM), for inactives: top-dose activity, negative = inhibition, hits mostly inhibitors; 390,000 tested, 1% active; further: potency means the concentration at half of the fitted maximal effect
#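 Fluorescent replication assay read twice, at 0 min and 10 min after adding 50 nM (final) substrate. Enzyme (10 nM) and compounds were first incubated 15 min at room temperature; enzyme-free buffer wells were negative controls.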
# Pol beta inh-2 = Validate hits inhibiting human DNA polymerase beta; shares compounds with Pol beta inh-1; Pol beta primer extension/strand displacement, fluorescence kinetic; Potency, µM, actives largely listed as inhibitors; 250 tested, 87% active; calls by dose curve; further: potency means the concentration at half of the fitted maximal effect
# Klenow counter = Klenow polymerase inhibition, pol beta selectivity check. AID 540300. activity change, negative = inhibition, % at 57.1 µM. shares compounds with Pol beta inh-1. 250 tested, under 10 active. Klenow exo- polymerase counter-screen, fluorescent DNA substrate
# HIV RT counter = counter-screen for DNA polymerase beta inhibitors: HIV-1 RT inhibition; shares compounds with Pol beta inh-1; HIV-1 RT polymerase activity, counter-screen; activity % (negative = inhibition, positive = activation), % at 57.1 µM; 250 tested, under 10 active; AID 540301
# POLB inh gel = validation of human DNA polymerase beta inhibitors. shares compounds with Pol beta inh-1. radiolabeled primer extension gel assay, phosphorimager. inhibition, % at 10 µM. 110 tested, 91% active;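 active means inhibition at 10 µM of 30% or more; inconclusive means no clear call, values can overlap the other calls; inactive means inhibition at 10 µM under 30%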
# POLI cherry-pick = Confirm cherry-picked inhibitors of human polymerase iota. 1,500 tested, 77% active. Potency, µM, most hits filed as inhibitors. Pol iota primer extension, TAMRA/BHQ fluorescence. shares compounds with POLK inh; further: potency means the concentration at half of the fitted maximal effect
# * marks the source's active call; other numbers are inactive results; ? = inconclusive; nt = no result shown; [ ] = dose if it differs, or a comment. Unless noted, the call rests on the fitted dose curve; in most records, active means well fitted curve in the direction sought with a large enough effect; inconclusive means small, poorly fitted or top-dose-only effect, or another doubt; inactive means no such curve, though single readings can be large; an effect the other way counts as inactive or inconclusive.
SMILES,Pol eta inh,POLK inh,PI5P4Ka inh,Pol beta inh-1,WRN helicase inh,Pol iota inh,Pol beta inh-2,Klenow counter,HIV RT counter,others
COc1ccccc1CNS(=O)(=O)c1ccc2c(c1)CC(C)N2C(C)=O (stereo not given),-9.2%,-13.0%,nt,35.3%,nt,-8.4%,nt,nt,nt,
CCOC(=O)c1sc2nc3c(SCCC(=O)O)cc(C(=O)c4cc(OC)ccc4O)cn3c(=O)c2c1C,11.2µM*,-43.0%,?,2.82µM*,-23.4%,?,6.31*,-24.7,22.1,
CCN(CC)C(=O)c1c[nH]c2ccc(S(=O)(=O)Nc3cc(C)cc(C)c3)cc2c1=O,?,-13.1%,0.1,-0.3%,-6.8%,-2.7%,nt,nt,nt,
CC1(C)CC(=O)C(C(c2cc([N+](=O)[O-])ccc2Cl)C2C(=O)CC(C)(C)CC2=O)C(=O)C1,-9.6%,-5.4%,3.7,nt,0.9%,22.1%,nt,nt,nt,
Cn1nnc(NC(=O)/C=C/c2ccco2)n1,-11.1%,1.4%,0.0,1.6%,12.0%,49.7%,nt,nt,nt,
Cc1ccc(S(=O)(=O)N2CCCC2C(=O)OCc2ccco2)cc1 (stereo not given),31.6µM*,-43.7%,nt,20µM*,?,25.1µM*,31.6*,-36.5,5.6,POLB inh gel=50.5*
C(=C\c1c[nH]c2ccccc12)/c1ccc2ccccc2n1,nt,-15.5%,nt,nt,nt,10.3%,nt,nt,nt,
c1ccc2nc(-c3cc4ccccc4s3)ccc2c1,nt,-3.1%,nt,nt,nt,4.6%,nt,nt,nt,
O=C(Nc1sc2c(c1C(=O)NCc1ccco1)CCCC2)c1ccc2c(c1)OCO2,-10.8%,-29.4%,nt,12.6µM*,-14.6%,?,?,-25.8,31.2,
Cc1cccc(NC(=O)C(=O)NCC(c2cccnc2)N2CCN(Cc3ccccc3)CC2)c1 (stereo not given),-11.2%,-3.1%,nt,-26.5%,nt,15.0%,nt,nt,nt,
CCN(CC(=O)Nc1ccc(NC(C)=O)cc1)C(=O)c1cc2c(s1)CCCCC2,-20.0%,-3.6%,4.6,nt,-1.3%,9.5%,nt,nt,nt,
COc1ccc(NS(=O)(=O)c2ccc(O)c(NC(=O)c3ccc(S(=O)(=O)N4CCCCCC4)cc3)c2)cc1,?,0.0%,-22.5,12.6µM*,-10.1%[11.6 µM],?,35.5*,-31.1,-7.3,
COc1cccc(/C=C2\SC(=S)N(CCCC(=O)Nc3ccc(C(=O)O)cc3)C2=O)c1,?,-8.2%,-7.0,20.2%,2.3%,-25.1%,nt,nt,nt,
CC(C)(C)c1nnc2sc(SCC(=O)c3ccccc3)nn2c1=O,-10.0%,2.4%,9.6,-0.9%,10.9%,5.2%,nt,nt,nt,
O=C(Nc1cc(Cl)cc(Cl)c1)c1ccc(Cn2c(=O)[nH]c3ccsc3c2=O)cc1,?,-10.8%,-17.8,14.1µM*,-10.7%,-5.8%,?,-26.6,26.1,POLB inh gel=93.0*
N#CC1=C(N)N2C(=C(C#N)C1c1ccc(Br)cc1)Nc1ccccc12 (stereo not given),56.2µM*,-39.8%,-24.8,12.6µM*,-6.1%[11.6 µM],?,15.8*,-28.3,39.0,POLI cherry-pick=?
CC1=NN(c2ccccc2)C(=O)/C1=C\c1cc(C)n(-c2ccccc2)c1C,-24.9%,-2.2%,9.2,-19.7%,-0.2%,12.5%,nt,nt,nt,
COc1cccc(C(=O)Nc2ccc3c(c2)C(=O)c2ccccc2C3=O)c1,?,-9.2%[60.1 µM],-23.5,10µM*,?,?,14.1*,?,10.3,POLI cherry-pick=?
Nc1nc(SCc2ccc(Cl)cc2Cl)nc2nc3c(cc12)CCCC3,?,-25.2%,-3.6,10µM*,?,79.4µM*,35.5*,286.7,-4.2,POLI cherry-pick=33.6*
CCOC(=O)c1cccc(NC(=O)CCS(=O)(=O)c2ccc3c(c2)CC(=O)N3C)c1,-4.2%,-10.6%,nt,1.4%,nt,7.8%,nt,nt,nt,
CCOc1cc(/C=C(\C#N)C(=O)Nc2cccc(C(=O)O)c2)ccc1OCc1ccc(Br)cc1,?,-21.6%,-2.6,10µM*,-24.5%[11.6 µM],7.08µM*,3.55*,-21.4,5.2,POLI cherry-pick=7.52*
CC1CCN(S(=O)(=O)c2ccc(NC(=O)Cn3nnc(-c4ccccc4F)n3)cc2)CC1,?,?,nt,15.8µM*,-25.9%,50.1µM*,35.5*,-22.3,27.0,
Cc1ccc(C(=O)NN2CC(O)=C(c3nc(-c4cccc([N+](=O)[O-])c4)cs3)C2=N)cc1,-8.7%,-10.3%,-23.6,5.01µM*,-2.1%[57.1 µM],?,?,-28.3,27.1,
COc1ccc(CN2C(=O)N(c3ccc(OC)cc3)C(=O)C2CC(=O)Nc2ccccc2)cc1 (stereo not given),-1.0%,1.4%,1.4,32.7%,-2.8%,-1.7%,nt,nt,nt,
Cc1ccc(-n2nnc3c(=O)n(CC(=O)NCc4ccccc4)cnc32)cc1,-11.2%,-18.4%,8.0,10µM*,-17.0%,-23.6%,?,11.2,28.5,POLB inh gel=49.7*
SMILES,Pol eta inh,POLK inh,PI5P4Ka inh,Pol beta inh-1,WRN helicase inh,Pol iota inh,Pol beta inh-2,Klenow counter,HIV RT counter,others
O=C(OCC(=O)N1CCN(C(=O)c2ccco2)CC1)c1cc(-c2ccco2)nc2ccccc12,31.6µM*,25.1µM*,nt,3.16µM*,50.1µM*,8.91µM*,3.55*,-24.0,?,
CSc1ccc(CCNC(=O)CCn2c(=O)c3cccn3c3ccc(F)cc32)cc1,-2.9%,4.5%,nt,36.4%,nt,6.8%,nt,nt,nt,
CCOc1ccc(/C=C2\SC(=O)N(c3ccc(O)cc3)C2=O)cc1OC,-0.8%,-1.1%,-1.5,-19.4%,-4.1%,1.4%,nt,nt,nt,
Cc1c2cnn(CC(=O)Nc3c(F)c(F)cc(F)c3F)c(=O)c2c(C)n1Cc1ccc(F)cc1,nt,nt,nt,8.91µM*,nt,nt,25.1*,-32.9,-5.6,POLB inh gel=99.9*
COc1ccc(-c2nn(C)c3sc(C(=O)NCc4ccco4)cc23)cc1OC,?,-14.6%,-8.3,12.6µM*,-16.8%,?,14.1*,-4.6,26.2,
Cc1cccc(Nc2nn3c(=O)c4ccccc4nc3s2)c1,?,?,-2.4,10µM*,-24.2%,?,3.98*,-7.5,27.0,
O=[N+]([O-])c1cc(CN2CCCC2)c2cccnc2c1O,3.16µM*,?,?,1.78µM*,?,?,2.82*,-7.4,10.5,
